Here are results for 8 compounds from PubChem BioAssay (NCI).

This is part of a sample that, as a whole, favours compounds with a hit. Of some 83,000 tested, about 20% had one in any assay.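 Each cell line was grown in a 96-well plate and treated with one concentration of compound for 48 hours. Values below 10 were considered active.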 A number with no mark means an inactive call. Calls of active or inactive are those of the source.

Test systems include NCI-H23 lung; NCI-H226 lung; NCI-H322M lung; HOP-62 NSCLC; NCI-H460 lung; HOP-92 NSCLC; A549/ATCC NSCLC; 786-0 renal; COLO 205 colon; DU-145 prostate; K-562 leukemia; MALME-3M melanoma; MDA-MB-231 breast; RXF 393 renal; SF-268 CNS; SF-295 CNS; SF-539 CNS; UACC-257 melanoma; M14 melanoma; NCI-H522 lung.
Experiment in all cases: NCI-60 one-dose screen, 48 h (100 = growth as untreated, 0 = no growth, -100 = all killed)
What all share (conditions): 10 µM unless noted

For `CCCC/C(=C\c1ccc(O)c(O)c1)C(=O)NC(Cc1ccccc1)C(=O)C(=O)NCCc1ccc(OC)cc1` (stereo not given), the growth in the assay on NCI-H23 lung was 92.2%; in the assay with NCI-H226 lung, 92.7%; with NCI-H322M lung it was 100%; in the assay on HOP-62 NSCLC, 98.2%; with NCI-H460 lung, 102%; in the assay with HOP-92 NSCLC, 86.2%. In addition, the growth in the assay with A549/ATCC NSCLC is 103%; with 786-0 renal, 104%; in the assay with COLO 205 colon, 110%; in the assay on DU-145 prostate, 104%; in the assay with K-562 leukemia, 91.5%; in the assay with MALME-3M melanoma it was 101%. Besides, the growth is 92.1% with MDA-MB-231 breast; 96% in the assay on RXF 393 renal; 92% in the assay with SF-268 CNS; 97.8% in the assay with SF-295 CNS; 91.6% with SF-539 CNS; 100% in the assay on UACC-257 melanoma. For the same compound, the growth in the assay on M14 melanoma was 95%.

For the compound `COc1ccccc1/C=C/C(=O)c1nnn(-c2ccc(F)cc2)c1C`, the growth in the assay on NCI-H23 lung was 42.9%; in the assay on NCI-H226 lung it was 53.1%; in the assay on NCI-H322M lung, 70.6%; in the assay with NCI-H460 lung, 28.4%; with HOP-92 NSCLC, 72.9%; in the assay with NCI-H522 lung, 54%. Moreover, the growth in the assay with A549/ATCC NSCLC was 41.7%; with 786-0 renal, 84.5%; with COLO 205 colon, 72.4%; in the assay with DU-145 prostate, 3.67% (active); with K-562 leukemia it was 8.81% (active); in the assay with MALME-3M melanoma, 70.6%. Moreover, the growth in the assay on MDA-MB-231 breast was 65.6%; in the assay on RXF 393 renal it was 40.7%; in the assay on SF-268 CNS, 66.2%; with SF-295 CNS, 64.3%; in the assay with SF-539 CNS, 20.7%; in the assay with UACC-257 melanoma, 71.3%. Moreover, the growth in the assay on M14 melanoma was 62.3%.

Take `O=C(/C=C/c1cccc(C(F)(F)F)c1)Nc1cccc(C(F)(F)F)c1`: the growth was 33.1% in the assay with NCI-H23 lung; 64.2% with NCI-H226 lung; 79.9% in the assay on NCI-H322M lung; 13.9% with NCI-H460 lung; 7.77% (active) with HOP-92 NSCLC; 39% in the assay with A549/ATCC NSCLC. The growth with 786-0 renal is 76.4%; in the assay on COLO 205 colon, 38.4%; in the assay on DU-145 prostate, 30.1%; in the assay with K-562 leukemia, 23.2%; with MALME-3M melanoma it was 84.7%; with MDA-MB-231 breast, 108%. The growth is 88.7% in the assay on RXF 393 renal; 70.7% with SF-268 CNS; 10.5% in the assay on SF-295 CNS; 97.1% with SF-539 CNS; 87.5% with UACC-257 melanoma; 56.8% in the assay with M14 melanoma.

For `CN1CC[C@@H]2[C@@]3(C)CC[C@H](O)C(C)(C)[C@@H]3CC[C@@]2(C)[C@]2(C)CC[C@@]3(CO)CCC(C)(C)C[C@@H]3C12` (stereo not given in full), the growth with NCI-H23 lung is 90.7%; with NCI-H226 lung, 94.4%; with NCI-H322M lung it was 98.8%; in the assay with NCI-H460 lung it was 98.3%; in the assay with HOP-92 NSCLC it was 66.8%; in the assay on NCI-H522 lung it was 98%. Also, the growth in the assay with A549/ATCC NSCLC is 86%; in the assay with 786-0 renal, 80.7%; in the assay on COLO 205 colon, -2.47% (active); in the assay with DU-145 prostate it was 103%; in the assay with K-562 leukemia, 21.5%; in the assay on MALME-3M melanoma, 84.3%. Further, the growth in the assay on MDA-MB-231 breast was 85%; in the assay on RXF 393 renal it was 77.2%; in the assay with SF-268 CNS, 96.7%; in the assay with SF-295 CNS it was 104%; in the assay on SF-539 CNS, 74.9%; in the assay on UACC-257 melanoma, 49.1%. Besides, the growth with M14 melanoma is 58.6%.

For `CC(C)NC(=O)c1cc(-c2ccc(NC(=O)Nc3ccc(F)c(C(F)(F)F)c3)cc2)nc2cccnc12`, the growth in the assay on NCI-H23 lung was 93.2%; with NCI-H226 lung, 94.8%; in the assay with NCI-H322M lung, 107%; with NCI-H460 lung, 86.4%; with HOP-92 NSCLC, 90.1%; in the assay with NCI-H522 lung, 87.4%. Further, the growth with A549/ATCC NSCLC was 86.8%; in the assay on 786-0 renal, 88.3%; in the assay with COLO 205 colon it was 114%; in the assay on DU-145 prostate, 100%; with K-562 leukemia it was 84.2%; with MALME-3M melanoma it was 123%. The growth in the assay with MDA-MB-231 breast was 92.3%; in the assay on RXF 393 renal, 81.9%; in the assay with SF-268 CNS, 92%; in the assay with SF-295 CNS, 86.2%; in the assay on SF-539 CNS it was 90.3%; in the assay on UACC-257 melanoma it was 101%. Besides, the growth in the assay on M14 melanoma is 92.3%.

Regarding `O=S(=O)(NCCCNc1nccc(-c2[nH]c(-c3ccccc3)nc2-c2ccc(F)c(O)c2)n1)c1ccccc1`, the growth in the assay on NCI-H23 lung is 96.5%; in the assay on NCI-H226 lung it was 99.4%; with NCI-H322M lung, 117%; in the assay with NCI-H460 lung it was 87.3%; with HOP-92 NSCLC, 105%; with NCI-H522 lung, 91.2%. For the same compound, the growth in the assay with A549/ATCC NSCLC was 98.3%; in the assay on 786-0 renal it was 113%; with COLO 205 colon it was 95.5%; in the assay with DU-145 prostate, 113%; in the assay with K-562 leukemia, 60.6%; in the assay on MALME-3M melanoma it was -4.84% (active). Besides, the growth in the assay on MDA-MB-231 breast was 81.7%; in the assay with RXF 393 renal it was 121%; in the assay on SF-268 CNS it was 90.7%; in the assay with SF-295 CNS, 96.9%; in the assay with SF-539 CNS it was 105%; in the assay with UACC-257 melanoma it was 22.4%. Besides, in the assay on M14 melanoma, the growth is 27.8%.

For the compound `O=C(CCCCCCNC(=O)C(O)(O)C(F)(F)F)Nc1ncc(-c2ccc(Br)cc2)s1`, the growth is -16% (active) in the assay with NCI-H23 lung; 4.5% (active) in the assay on NCI-H226 lung; 12.2% in the assay on NCI-H322M lung; 0.631% (active) in the assay on NCI-H460 lung; -23.3% (active) with HOP-92 NSCLC; -15.2% (active) in the assay on A549/ATCC NSCLC. For the same compound, the growth in the assay with 786-0 renal is 14.9%; with COLO 205 colon it was -55.9% (active); with DU-145 prostate, 3.81% (active); in the assay with K-562 leukemia it was 11.8%; with MALME-3M melanoma, 19.9%; in the assay on MDA-MB-231 breast, 19.7%. Also, the growth in the assay with RXF 393 renal was -52.8% (active); with SF-268 CNS, 1.89% (active); in the assay with SF-295 CNS it was -29.3% (active); in the assay on SF-539 CNS it was 12.1%; in the assay with UACC-257 melanoma, 9.48% (active); with M14 melanoma, 8.94% (active).

`COc1ccc(-c2cnc(NC(=O)CCCCCCNC(=O)C(O)(O)C(F)(F)F)s2)cc1`: the growth in the assay on NCI-H23 lung was -9.04% (active); in the assay with NCI-H226 lung, 5.81% (active); in the assay with NCI-H322M lung it was 8.73% (active); with NCI-H460 lung, 0.915% (active); with HOP-92 NSCLC it was -25.4% (active); with NCI-H522 lung it was -41.4% (active). The growth with A549/ATCC NSCLC is -12.5% (active); with 786-0 renal it was 14.9%; in the assay on COLO 205 colon it was -70.8% (active); in the assay on DU-145 prostate it was -8.16% (active); in the assay on K-562 leukemia it was 14.4%; in the assay on MALME-3M melanoma it was 11%. Also, the growth is 17% with MDA-MB-231 breast; -48% (active) in the assay with RXF 393 renal; 2% (active) in the assay on SF-268 CNS; -44.2% (active) in the assay on SF-295 CNS; 12% with SF-539 CNS; 18.3% in the assay with UACC-257 melanoma. The growth in the assay on M14 melanoma was 14.4%.
